These results are taken from paper PMC7862700, “An all-to-all approach to the identification of sequence-specific readers for epigenetic DNA modifications on cytosine”.

Holding throughout (assay): DAPPL (digital affinity profiling via proximity ligation, sequencing); 10 mM Tris-HCl pH 7.5, 50 mM NaCl, 1 mM DTT, 4% glycerol, room temperature, 30 min; GST-TFs on glutathione beads, 16-mer random dsDNA library, 0.1% formaldehyde crosslink after washing; high values mean tight binding
One test addresses T1, FEV (Homo sapiens, UniProt Q99581 1-238).
T1 sequence: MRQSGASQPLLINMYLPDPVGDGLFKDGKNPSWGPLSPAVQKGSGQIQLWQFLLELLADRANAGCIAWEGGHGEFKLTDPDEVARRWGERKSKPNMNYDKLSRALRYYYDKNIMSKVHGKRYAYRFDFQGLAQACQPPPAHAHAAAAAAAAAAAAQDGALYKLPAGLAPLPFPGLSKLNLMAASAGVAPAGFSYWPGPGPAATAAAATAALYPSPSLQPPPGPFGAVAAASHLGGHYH
As to conditions: protein: recombinant; tags: N-terminal GST; dsDNA, one strand shown. Summed up:
(§1)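 A tag-only sample was pooled with DNA-barcoded human transcription factors that had been expressed in yeast as GST fusions and captured on glutathione beads. The pools were incubated for 30 min at room temperature with 200 nmole of a random double-stranded 16-mer DNA library in Tris/NaCl/DTT/glycerol buffer, then washed, crosslinked with 0.1% formaldehyde, proximity-ligated (BsaI/T4 ligase, 1 h, 37 °C), PCR-amplified and sequenced on an Illumina NextSeq500. Binding signal is each hexamer's read frequency for a factor divided by its frequency for the tag-only sample.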

For the next test, the target named is ETV5 (Homo sapiens, UniProt P41161 1-510). As to conditions: protein: recombinant; tags: N-terminal GST; dsDNA, one strand shown. Summed up:
as §1

The target in the next test is HSF1 (Homo sapiens, UniProt Q00613 1-529). As to conditions: protein: recombinant; tags: N-terminal GST; chain copies: 3; dsDNA, one strand shown. Summed up: as §1
Sequence of HSF1 (Q00613 whole entry): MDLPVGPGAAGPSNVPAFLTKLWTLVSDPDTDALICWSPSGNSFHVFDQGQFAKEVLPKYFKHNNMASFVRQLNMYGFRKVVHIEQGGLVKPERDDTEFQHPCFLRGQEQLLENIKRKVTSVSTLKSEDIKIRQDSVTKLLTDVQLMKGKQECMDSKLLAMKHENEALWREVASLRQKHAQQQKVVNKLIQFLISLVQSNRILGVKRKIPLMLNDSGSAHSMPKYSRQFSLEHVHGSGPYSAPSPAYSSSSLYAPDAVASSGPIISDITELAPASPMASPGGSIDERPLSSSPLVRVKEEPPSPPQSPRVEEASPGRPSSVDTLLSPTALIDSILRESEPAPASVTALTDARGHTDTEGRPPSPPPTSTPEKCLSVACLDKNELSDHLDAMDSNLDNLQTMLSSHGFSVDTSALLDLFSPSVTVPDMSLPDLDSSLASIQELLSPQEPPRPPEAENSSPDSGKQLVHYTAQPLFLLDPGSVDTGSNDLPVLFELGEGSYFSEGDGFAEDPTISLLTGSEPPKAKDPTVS
The target of the next test is T2, SPIC (Homo sapiens, UniProt Q8N5J4 1-248).
T2 sequence: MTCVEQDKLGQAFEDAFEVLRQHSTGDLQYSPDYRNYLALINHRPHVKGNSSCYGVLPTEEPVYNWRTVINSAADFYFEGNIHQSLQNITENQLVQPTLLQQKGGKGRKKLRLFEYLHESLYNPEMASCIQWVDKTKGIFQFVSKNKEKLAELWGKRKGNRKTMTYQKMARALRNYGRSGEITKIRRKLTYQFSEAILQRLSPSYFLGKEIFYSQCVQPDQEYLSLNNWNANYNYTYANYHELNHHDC
The conditions noted are these: protein: recombinant; tags: N-terminal GST; dsDNA, one strand shown. Summed up:
as §1

The target in another test is ELF4 (Homo sapiens, UniProt Q99607 1-663). As to conditions: protein: recombinant; tags: N-terminal GST; dsDNA, one strand shown. Summed up: as §1
Sequence of ELF4 (Q99607 whole entry): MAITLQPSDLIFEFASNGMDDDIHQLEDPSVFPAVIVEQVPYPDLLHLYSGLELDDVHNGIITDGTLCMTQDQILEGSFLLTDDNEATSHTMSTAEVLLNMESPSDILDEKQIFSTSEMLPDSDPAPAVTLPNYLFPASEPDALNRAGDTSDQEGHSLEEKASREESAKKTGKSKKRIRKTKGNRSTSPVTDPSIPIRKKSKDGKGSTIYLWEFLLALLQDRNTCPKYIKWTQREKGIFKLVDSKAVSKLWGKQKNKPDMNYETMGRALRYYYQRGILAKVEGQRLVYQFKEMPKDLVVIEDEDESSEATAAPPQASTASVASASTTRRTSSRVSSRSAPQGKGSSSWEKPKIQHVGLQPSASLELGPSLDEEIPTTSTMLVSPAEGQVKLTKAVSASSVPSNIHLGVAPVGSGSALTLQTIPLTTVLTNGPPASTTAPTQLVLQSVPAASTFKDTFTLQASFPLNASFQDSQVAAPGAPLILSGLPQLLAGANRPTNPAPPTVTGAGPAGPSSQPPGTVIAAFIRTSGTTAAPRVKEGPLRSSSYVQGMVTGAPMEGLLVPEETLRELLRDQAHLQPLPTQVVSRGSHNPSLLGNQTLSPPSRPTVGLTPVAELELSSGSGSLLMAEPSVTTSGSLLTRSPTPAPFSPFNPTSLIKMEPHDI
For the next test, the target named is T3, ELK4 (Homo sapiens, UniProt P28324-2 1-405).
T3 sequence: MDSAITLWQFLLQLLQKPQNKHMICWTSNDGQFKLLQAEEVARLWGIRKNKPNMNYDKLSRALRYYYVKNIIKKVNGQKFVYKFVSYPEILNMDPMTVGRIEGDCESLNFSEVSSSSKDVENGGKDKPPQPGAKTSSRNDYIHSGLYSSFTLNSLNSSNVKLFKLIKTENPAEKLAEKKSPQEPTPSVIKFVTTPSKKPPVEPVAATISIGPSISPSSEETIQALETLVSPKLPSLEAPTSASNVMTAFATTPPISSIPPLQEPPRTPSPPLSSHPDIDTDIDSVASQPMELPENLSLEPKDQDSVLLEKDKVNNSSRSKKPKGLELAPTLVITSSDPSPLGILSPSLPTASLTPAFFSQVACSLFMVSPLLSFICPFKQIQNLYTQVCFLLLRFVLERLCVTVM
As to conditions: protein: recombinant; tags: N-terminal GST; dsDNA, one strand shown. Summed up: as §1

The next test has as its target T4, ETV2 (Homo sapiens, UniProt O00321 1-342).
T4 sequence: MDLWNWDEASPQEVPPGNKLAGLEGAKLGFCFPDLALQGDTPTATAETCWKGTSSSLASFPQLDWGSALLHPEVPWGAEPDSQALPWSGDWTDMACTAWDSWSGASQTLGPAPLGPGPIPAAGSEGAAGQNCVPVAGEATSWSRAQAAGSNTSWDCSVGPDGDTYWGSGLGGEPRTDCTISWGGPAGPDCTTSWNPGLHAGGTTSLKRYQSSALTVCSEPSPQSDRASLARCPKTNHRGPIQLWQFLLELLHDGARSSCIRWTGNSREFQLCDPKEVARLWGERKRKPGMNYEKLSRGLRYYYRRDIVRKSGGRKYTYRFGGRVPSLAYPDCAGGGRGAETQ
The conditions noted are these: protein: recombinant; tags: N-terminal GST; dsDNA, one strand shown. Summed up: as §1

The target in a further test is T5, ELF3 (Homo sapiens, UniProt P78545 1-371).
T5 sequence: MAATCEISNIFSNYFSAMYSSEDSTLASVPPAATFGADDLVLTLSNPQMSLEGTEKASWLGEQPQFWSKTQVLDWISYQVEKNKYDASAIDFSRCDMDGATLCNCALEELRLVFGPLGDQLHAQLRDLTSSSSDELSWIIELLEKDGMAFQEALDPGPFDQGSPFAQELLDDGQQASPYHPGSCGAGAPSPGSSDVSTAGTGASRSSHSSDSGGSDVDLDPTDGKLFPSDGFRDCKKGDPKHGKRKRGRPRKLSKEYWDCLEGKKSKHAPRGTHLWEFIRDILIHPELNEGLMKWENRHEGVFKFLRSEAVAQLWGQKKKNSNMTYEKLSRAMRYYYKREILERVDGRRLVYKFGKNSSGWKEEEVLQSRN
The conditions noted are these: protein: recombinant; tags: N-terminal GST; dsDNA, one strand shown. Summed up:
as §1

In the next test the target is CRX (Homo sapiens, UniProt O43186 1-299). As to conditions: protein: recombinant; tags: N-terminal GST; dsDNA, one strand shown. Summed up: as §1
Sequence of CRX (O43186 whole entry): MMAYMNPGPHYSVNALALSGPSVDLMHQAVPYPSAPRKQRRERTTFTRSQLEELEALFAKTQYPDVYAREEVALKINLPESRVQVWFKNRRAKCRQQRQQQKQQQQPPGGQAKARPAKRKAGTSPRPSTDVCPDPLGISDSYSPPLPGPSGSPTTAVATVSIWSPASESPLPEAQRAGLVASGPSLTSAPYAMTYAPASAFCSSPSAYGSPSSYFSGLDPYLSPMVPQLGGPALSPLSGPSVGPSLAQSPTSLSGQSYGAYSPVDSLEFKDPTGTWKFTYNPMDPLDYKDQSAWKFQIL
In another test the target is ETV1 (Homo sapiens, UniProt P50549 1-477). The conditions noted are these: protein: recombinant; tags: N-terminal GST; dsDNA, one strand shown. Summed up: as §1
Sequence of ETV1 (P50549 whole entry): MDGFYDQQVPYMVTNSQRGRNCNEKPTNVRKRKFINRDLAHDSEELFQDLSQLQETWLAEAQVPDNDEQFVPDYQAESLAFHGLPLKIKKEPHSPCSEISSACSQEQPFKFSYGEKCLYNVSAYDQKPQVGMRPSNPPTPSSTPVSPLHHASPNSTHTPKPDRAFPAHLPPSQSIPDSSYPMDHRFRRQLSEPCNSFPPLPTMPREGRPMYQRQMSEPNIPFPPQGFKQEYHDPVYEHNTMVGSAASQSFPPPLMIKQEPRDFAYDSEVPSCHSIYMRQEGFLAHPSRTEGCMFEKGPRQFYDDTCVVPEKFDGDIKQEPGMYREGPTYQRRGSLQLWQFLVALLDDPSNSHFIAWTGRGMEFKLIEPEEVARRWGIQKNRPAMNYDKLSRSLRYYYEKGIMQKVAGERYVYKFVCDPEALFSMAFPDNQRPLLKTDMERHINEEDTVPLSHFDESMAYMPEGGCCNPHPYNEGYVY
The next test concerns the target T6, ERF (Homo sapiens, UniProt P50548 1-548).
T6 sequence: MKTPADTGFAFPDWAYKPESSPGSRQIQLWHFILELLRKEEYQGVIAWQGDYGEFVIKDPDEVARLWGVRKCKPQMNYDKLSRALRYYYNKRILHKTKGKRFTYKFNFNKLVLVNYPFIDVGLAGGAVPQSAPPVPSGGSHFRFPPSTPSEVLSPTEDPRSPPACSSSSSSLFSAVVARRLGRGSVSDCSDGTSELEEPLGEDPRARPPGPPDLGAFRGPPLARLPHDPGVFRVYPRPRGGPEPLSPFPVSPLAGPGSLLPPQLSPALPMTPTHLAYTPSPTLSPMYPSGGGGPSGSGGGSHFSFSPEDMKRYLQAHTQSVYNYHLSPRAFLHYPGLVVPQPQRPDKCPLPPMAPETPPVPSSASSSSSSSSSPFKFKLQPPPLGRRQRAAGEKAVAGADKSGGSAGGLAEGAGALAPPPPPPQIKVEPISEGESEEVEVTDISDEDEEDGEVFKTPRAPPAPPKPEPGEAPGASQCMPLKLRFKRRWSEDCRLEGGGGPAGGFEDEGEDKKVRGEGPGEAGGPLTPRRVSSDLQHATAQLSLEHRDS
As to conditions: protein: recombinant; tags: N-terminal GST; dsDNA, one strand shown. Summed up:
as §1

For a further test, the target named is T7, ETV3L (Homo sapiens, UniProt Q6ZN32 1-361).
T7 sequence: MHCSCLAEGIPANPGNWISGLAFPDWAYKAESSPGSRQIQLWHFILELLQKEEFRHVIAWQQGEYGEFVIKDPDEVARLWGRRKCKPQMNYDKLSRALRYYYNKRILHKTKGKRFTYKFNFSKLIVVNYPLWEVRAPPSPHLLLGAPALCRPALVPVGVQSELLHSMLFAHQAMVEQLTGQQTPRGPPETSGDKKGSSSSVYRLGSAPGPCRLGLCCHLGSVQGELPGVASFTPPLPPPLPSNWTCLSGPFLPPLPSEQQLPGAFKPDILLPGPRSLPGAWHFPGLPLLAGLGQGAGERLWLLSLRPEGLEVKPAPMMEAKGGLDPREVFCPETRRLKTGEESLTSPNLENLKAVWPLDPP
As to conditions: protein: recombinant; tags: N-terminal GST; dsDNA, one strand shown. Summed up:
as §1

The next test deals with T8, ETS2 (Homo sapiens, UniProt P15036 1-469).
T8 sequence: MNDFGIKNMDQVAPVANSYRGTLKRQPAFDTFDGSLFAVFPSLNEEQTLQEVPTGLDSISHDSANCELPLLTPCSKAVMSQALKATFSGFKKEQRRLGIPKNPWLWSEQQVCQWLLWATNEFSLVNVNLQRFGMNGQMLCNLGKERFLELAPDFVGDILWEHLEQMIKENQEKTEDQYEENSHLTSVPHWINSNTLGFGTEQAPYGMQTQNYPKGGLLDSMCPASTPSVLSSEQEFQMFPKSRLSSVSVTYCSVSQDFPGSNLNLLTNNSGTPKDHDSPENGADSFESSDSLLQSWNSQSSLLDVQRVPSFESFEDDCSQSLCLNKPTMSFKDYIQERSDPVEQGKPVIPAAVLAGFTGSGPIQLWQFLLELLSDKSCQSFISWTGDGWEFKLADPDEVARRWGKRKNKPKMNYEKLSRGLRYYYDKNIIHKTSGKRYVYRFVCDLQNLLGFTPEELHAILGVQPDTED
The conditions noted are these: protein: recombinant; tags: N-terminal GST; dsDNA, one strand shown. Summed up:
as §1

The next test concerns the target T9, SPDEF (Homo sapiens, UniProt O95238 1-335).
T9 sequence: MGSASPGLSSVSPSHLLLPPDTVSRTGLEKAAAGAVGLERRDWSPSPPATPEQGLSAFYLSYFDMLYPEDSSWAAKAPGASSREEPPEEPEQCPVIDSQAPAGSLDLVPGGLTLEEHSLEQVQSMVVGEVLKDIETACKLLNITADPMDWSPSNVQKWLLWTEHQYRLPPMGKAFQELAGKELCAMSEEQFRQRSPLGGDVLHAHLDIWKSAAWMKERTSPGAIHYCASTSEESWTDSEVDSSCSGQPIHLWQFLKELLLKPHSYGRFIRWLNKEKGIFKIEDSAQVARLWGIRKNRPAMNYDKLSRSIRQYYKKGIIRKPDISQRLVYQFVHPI
The conditions noted are these: protein: recombinant; tags: N-terminal GST; dsDNA, one strand shown. Summed up:
as §1

A further test has as its target T10, ETV7 (Homo sapiens, UniProt Q9Y603 1-341).
T10 sequence: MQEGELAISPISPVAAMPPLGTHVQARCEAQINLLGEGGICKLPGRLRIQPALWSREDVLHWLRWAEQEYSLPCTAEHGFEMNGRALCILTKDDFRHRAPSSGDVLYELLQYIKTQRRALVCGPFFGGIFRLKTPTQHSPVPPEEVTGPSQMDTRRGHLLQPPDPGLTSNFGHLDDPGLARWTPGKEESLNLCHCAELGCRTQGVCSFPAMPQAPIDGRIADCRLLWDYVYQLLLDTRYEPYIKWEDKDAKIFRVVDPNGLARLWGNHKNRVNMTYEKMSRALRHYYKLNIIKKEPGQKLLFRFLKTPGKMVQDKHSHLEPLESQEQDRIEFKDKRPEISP
As to conditions: protein: recombinant; tags: N-terminal GST; dsDNA, one strand shown. Summed up:
as §1

Another test addresses T11, ELF5 (Homo sapiens, UniProt Q9UKW6-2 1-255).
T11 sequence: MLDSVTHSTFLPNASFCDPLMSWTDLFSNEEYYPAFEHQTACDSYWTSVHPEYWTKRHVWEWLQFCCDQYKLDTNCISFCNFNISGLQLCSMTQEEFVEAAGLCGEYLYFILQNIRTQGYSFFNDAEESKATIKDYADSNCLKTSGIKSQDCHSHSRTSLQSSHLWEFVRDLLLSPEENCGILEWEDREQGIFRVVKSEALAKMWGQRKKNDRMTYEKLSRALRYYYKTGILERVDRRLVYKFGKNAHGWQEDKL
As to conditions: protein: recombinant; tags: N-terminal GST; dsDNA, one strand shown. Summed up: as §1

The target of the next test is T12, ETV3 (Homo sapiens, UniProt P41162-2 1-143).
T12 sequence: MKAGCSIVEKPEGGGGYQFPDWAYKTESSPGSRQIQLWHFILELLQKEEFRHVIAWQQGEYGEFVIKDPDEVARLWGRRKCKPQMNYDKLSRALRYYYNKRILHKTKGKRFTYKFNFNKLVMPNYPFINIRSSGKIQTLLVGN
The conditions noted are these: protein: recombinant; tags: N-terminal GST; dsDNA, one strand shown. Summed up:
as §1

The target in another test is ETV6 (Homo sapiens, UniProt P41212 1-452). The conditions noted are these: protein: recombinant; tags: N-terminal GST; dsDNA, one strand shown. Summed up: as §1
Sequence of ETV6 (P41212 whole entry): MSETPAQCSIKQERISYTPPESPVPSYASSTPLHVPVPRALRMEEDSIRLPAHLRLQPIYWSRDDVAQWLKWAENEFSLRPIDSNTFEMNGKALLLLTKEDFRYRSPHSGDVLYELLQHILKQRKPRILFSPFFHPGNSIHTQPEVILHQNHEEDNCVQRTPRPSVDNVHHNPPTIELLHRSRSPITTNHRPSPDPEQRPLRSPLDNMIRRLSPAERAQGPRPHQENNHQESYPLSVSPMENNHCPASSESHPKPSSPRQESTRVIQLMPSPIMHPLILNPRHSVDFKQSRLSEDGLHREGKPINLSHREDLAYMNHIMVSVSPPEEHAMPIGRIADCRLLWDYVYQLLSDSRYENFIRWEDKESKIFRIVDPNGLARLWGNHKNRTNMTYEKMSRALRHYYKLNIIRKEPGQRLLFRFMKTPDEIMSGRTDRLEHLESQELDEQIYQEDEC

Sequence of ETV5 (P41161 whole entry): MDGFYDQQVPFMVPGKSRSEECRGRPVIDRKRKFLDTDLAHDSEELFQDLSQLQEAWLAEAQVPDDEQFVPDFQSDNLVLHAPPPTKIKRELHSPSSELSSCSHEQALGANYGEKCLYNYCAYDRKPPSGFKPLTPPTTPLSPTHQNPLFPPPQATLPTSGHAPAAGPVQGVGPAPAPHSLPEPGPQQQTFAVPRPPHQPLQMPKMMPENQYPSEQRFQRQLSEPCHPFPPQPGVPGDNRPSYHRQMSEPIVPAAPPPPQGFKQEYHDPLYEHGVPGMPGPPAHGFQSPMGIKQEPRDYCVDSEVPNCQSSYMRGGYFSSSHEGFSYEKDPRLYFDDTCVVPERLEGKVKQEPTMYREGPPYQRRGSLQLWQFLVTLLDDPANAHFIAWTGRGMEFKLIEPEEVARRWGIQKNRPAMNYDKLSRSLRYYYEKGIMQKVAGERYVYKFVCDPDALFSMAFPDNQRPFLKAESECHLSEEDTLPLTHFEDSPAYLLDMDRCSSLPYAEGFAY

As to ACATCC, the binding signal in the test with FEV is 3.7 fold enrichment (6-mer frequency, TF over GST control); with ETV5, 2.77 fold enrichment (6-mer frequency, TF over GST control); with HSF1, 1.06 fold enrichment (6-mer frequency, TF over GST control); in the test with SPIC, 2.43 fold enrichment (6-mer frequency, TF over GST control); with ELF4 it was 2.28 fold enrichment (6-mer frequency, TF over GST control); with ELK4, 2.29 fold enrichment (6-mer frequency, TF over GST control). The binding signal with ETV2 is 2.61 fold enrichment (6-mer frequency, TF over GST control); with ELF3, 2.38 fold enrichment (6-mer frequency, TF over GST control); with CRX it was 1.05 fold enrichment (6-mer frequency, TF over GST control); in the test with ETV1, 2.66 fold enrichment (6-mer frequency, TF over GST control); in the test with ERF, 2.41 fold enrichment (6-mer frequency, TF over GST control); with ETV3L, 2.46 fold enrichment (6-mer frequency, TF over GST control). Moreover, the binding signal with ETS2 is 2.68 fold enrichment (6-mer frequency, TF over GST control); with SPDEF, 5.32 fold enrichment (6-mer frequency, TF over GST control); in the test with ETV7 it was 2.28 fold enrichment (6-mer frequency, TF over GST control); with ELF5, 3.25 fold enrichment (6-mer frequency, TF over GST control); in the test with ETV3, 2.88 fold enrichment (6-mer frequency, TF over GST control); with ETV6, 2.49 fold enrichment (6-mer frequency, TF over GST control).
